This is a sample that favours compounds with a hit; in the whole collection about 27% have one here.
CYP2C9 act = activators of human CYP2C9. recombinant CYP2C9, luciferin-H conversion, luminescence; active compounds read high; factor 1 = untreated enzyme, 0 = blocked. 1.4% of 96,000 active. P11712. activation factor at 5 µM;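 active means activation factor of 2 or more for CYP2C9 at a 5 µM dose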
CYP2C9 inh = human CYP2C9 inhibition | P11712 | CYP2C9 Supersomes, luciferin-H conversion, luminescence | inhibition, % at 5 µM | 20% of 96,000 active | AID 777;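 active means blocking of liver enzyme CYP2C9 beyond about 50% at 5 µM, limit read from the data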
CYP2C19 act = cytochrome P450 2C19 (human) activation; recombinant CYP2C19, luciferin-H EGE luminescence; active compounds read high; 0 = fully inhibited enzyme, 1 = untreated enzyme; activation factor at 5 µM; 96,000 tested, under 10 active; AID 1025;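 active means activation factor of at least 2 at 5 µM in the primary screen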
CYP2C19 inh = inhibitors of human CYP2C19. P33261. CYP2C19 Supersomes, luciferin-H EGE luminescence, 30 min. inhibition, % at 5 µM. 21% of 96,000 active. AID 778;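 active means CYP2C19 inhibition above a set limit at 5 µM in the primary screen, cut at about 50% in these data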
Cav3 T inh = blocks human Cav3.2 T-type calcium channel | Cav3.2-expressing cells, Fluo-4 calcium fluorescence FDSS; active compounds read low | B-score at 10 µM | 4% of 100,000 active | O95180;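 active means single-dose well whose peak fluorescence ratio is a statistical outlier from its plate by either plate-standardised score or position-corrected B-score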
Of the large screens only hits and unclear results are named; the others gave an inactive call.

Cn1c(CSCc2ccc(F)cc2)nnc1SCC(=O)N1CCN(c2ccccc2)CC1	none
Cc1cccc(NC(=O)NC(C)C(c2cccs2)N2CCOCC2)c1 (stereo not given)	CYP2C19 inh 82.6
Cc1cccc(NC(=S)NNC(=O)c2ccccc2OC(F)F)c1	none (no result: Cav3 T inh)
CC1CCN(C2(O)C(=O)Nc3ccc([N+](=O)[O-])cc32)CC1 (stereo not given)	CYP2C9 inh 66
Oc1ccc(C=Nc2cccc3ncccc23)c(O)c1	none
CC1CCC(NC(=O)c2cnccn2)CC1 (stereo not given)	none
Cc1ccc(N(CC(=O)NCc2ccccc2Cl)S(=O)(=O)c2cccs2)cc1	CYP2C9 inh 65, CYP2C19 inh 64
CCC1CCCCN1C(=O)COC(=O)c1ccc(S(=O)(=O)N2CCOCC2)cc1 (stereo not given)	none
O=C(Nc1cccnc1)C1OCCc2ccccc21 (stereo not given)	none
O=C(Cn1c(-c2cscn2)nc2ccccc21)Nc1cc(F)ccc1F	CYP2C19 inh 63.6
Cc1ccc(NCc2ccccc2O)cc1	CYP2C19 inh 66
CCCCOc1ccc(S(=O)(=O)Nc2cccnc2)cc1	CYP2C9 inh 89, CYP2C19 inh 61
CCOC(=O)c1c(COC(=O)c2ccco2)nc2ccccc2[n+]1[O-]	none
Cc1ccc(C)c(-c2cc(C(=O)NCc3cccs3)c3ccccc3n2)c1	CYP2C9 inh 52
Cn1cc(-c2nnc(-c3ccccc3)o2)c2ccccc21	CYP2C9 act 2.4
Cc1n[nH]c(C)c1Sc1ccccc1N=Cc1cc([N+](=O)[O-])ccc1O	CYP2C9 inh 74
COc1ccc(-c2nnn(CC(=O)N(C3CCCC3)C(C)C(=O)NC3CCCC3)n2)cc1OC (stereo not given)	CYP2C9 inh 59, CYP2C19 inh 81
O=C1NCC(c2ccccc2)C1C(=O)N/N=C\c1ccc(-c2ccc(Cl)c(Cl)c2)o1 (stereo not given)	CYP2C9 inh 67.3
Cn1c(=O)c2c(SCc3ccccn3)nc(CC(C)(C)C)nc2n(C)c1=O	CYP2C9 inh 82.5, Cav3 T inh -5.88
CCCc1cc(=O)oc2cc(Oc3ncccn3)ccc12	CYP2C19 inh 87.6
CCOc1ccc(N(CC(=O)NCC2CCCO2)S(=O)(=O)c2ccc(Cl)cc2)cc1 (stereo not given)	CYP2C19 inh 88
C=CCc1c(C)nc(SC)nc1Nc1ccccc1	Cav3 T inh -4 (no result: CYP2C9 act, CYP2C9 inh, CYP2C19 act, CYP2C19 inh)
CC1(C)NC(=O)N(CN2C(=O)NC(C)(C)C2=O)C1=O	none
COc1cccc(SCc2noc(C(=O)NCc3ccccc3)c2C(=O)NCc2ccccc2)c1	none (no result: CYP2C9 act, CYP2C9 inh, CYP2C19 act, CYP2C19 inh)
Cc1ccc(-c2noc(CSc3nnc(Cc4cccs4)n3-c3ccccc3)n2)cc1	CYP2C19 inh 71.6, Cav3 T inh -7.56
CCOC(=O)C1C(=O)NC(SC)=C(C#N)C1c1ccccc1F (stereo not given)	CYP2C19 inh 91, Cav3 T inh -4.9
CC1CCC2(CC1)NC(=O)N(CC(=O)NC(=O)NC1CCCC1)C2=O (stereo not given)	none
CCCCOc1ccccc1NC(=O)Cn1c(-c2nonc2N)nc2ccccc21	CYP2C9 inh 70, Cav3 T inh -4.2
CCN(CC)CCNC(=O)c1c(C)n(-c2ccccc2)c2cc(Br)c(OC)cc12	none
CC1=C(C(=O)OC(C)C)C(c2cccnc2)C2=C(CCCC2=O)N1 (stereo not given)	none
CCOc1ccc(S(=O)(=O)Nc2ccccc2C(=O)NCC2CCCO2)cc1 (stereo not given)	CYP2C19 inh 71
COCCOC(=O)C1=C(C)NC(=O)NC1c1c(F)cccc1Cl (stereo not given)	none
CCN(CC(=O)Nc1ccccc1C(=O)OC)S(=O)(=O)c1ccc(OC)cc1	CYP2C19 inh 65
CCOC(=O)c1sc(NC(=O)C2CC2)nc1C	CYP2C9 inh 61, CYP2C19 inh 63
CCN(CCNC(=O)C1CCN(S(=O)(=O)c2cccc3nsnc23)CC1)c1ccccc1	none
Cc1csc(C(C#N)C(=O)c2cc3ccccc3o2)n1 (stereo not given)	CYP2C9 inh 60 (no result: Cav3 T inh)
CCCN(CC(=O)Nc1c(C)cccc1CC)C(=O)SCC	CYP2C19 inh 60
CC(C)(C)OC(=O)N[C@@H](Cc1ccccc1)c1nnc(SCC(=O)c2ccc(Cl)cc2)o1	CYP2C9 inh 61, CYP2C19 inh 61
CCN(Cc1ccccc1)C(c1ccccn1)c1nnnn1C1CCCCC1 (stereo not given)	Cav3 T inh -4 (no result: CYP2C9 act, CYP2C9 inh, CYP2C19 act, CYP2C19 inh)
COC(=O)C1=C(C)NC2=C(C(=O)CCC2)C1c1cccs1 (stereo not given)	CYP2C9 inh 76, CYP2C19 inh 79

Compound activity from PubChem BioAssay.
